Test results from ChEMBL document CHEMBL1157539, “Thousands of chemical starting points for antimalarial lead identification” (Nature, 2010).

Columns and labels:
Type in all cases: functional
[1] = system: Plasmodium falciparum; assay: GSK_TCMDC: Inhibition of Plasmodium falciparum 3D7 in whole red blood cells, using parasite LDH activity as an index of growth. Test compounds present at 2uM
[2] = system: Plasmodium falciparum; assay: GSK_TCMDC: Inhibition of Plasmodium falciparum Dd2 in whole red blood cells, using parasite LDH activity as an index of growth. Test compounds present at 2uM
[3] = system: HepG2; assay: GSK_TCMDC: Percent inhibition of human HepG2 cell line. Test compounds present at 10uM.

Cc1cc(C(=O)N(Cc2ccc(-c3ccc(CNCCc4ccc(S(C)(=O)=O)cc4)cn3)cc2)C(C)CN(C)C)ccc1[N+](=O)[O-].O=C(O)C(F)(F)F (stereo not given)
Inhibition [1]: 99% | Inhibition [2]: 46% | Inhibition [3]: 17%

COc1cc(C(F)(F)F)nc2c(CNCCCNc3cc(=O)c4ccccc4[nH]3)scc12.Cl
Inhibition [1]: 92% | Inhibition [2]: 16% | Inhibition [3]: 0%

COc1ccccc1CCN(C)CCN1CCC(NC(=O)c2ccc(-c3ccc(C(F)(F)F)cc3)cc2)CC1
Inhibition [1]: 92% | Inhibition [2]: 15% | Inhibition [3]: 46%

Br.CC1(C)NC(N)=NC(=N)N1OCC1CCCCC1
Inhibition [1]: 94% | Inhibition [2]: 97% | Inhibition [3]: 67%

N#Cc1cccc(NC(=O)c2ccc(S(=O)(=O)NCC3CCCN3CC3CCCCC3)cc2)c1.O=C(O)C(F)(F)F (stereo not given)
Inhibition [1]: 88% | Inhibition [2]: 18% | Inhibition [3]: 25%

COc1cc2nc(Nc3ccc4c(c3)OCCO4)nc(N)c2cc1OC.Cl
Inhibition [1]: 100% | Inhibition [2]: 80% | Inhibition [3]: 13%

S=C(NCCCCCN1CCC(c2c[nH]c3ccccc23)CC1)Nc1cc(Cl)cc(Cl)c1
Inhibition [1]: 100% | Inhibition [2]: 35% | Inhibition [3]: 25%

O=C(/C=C/c1ccc(Cl)c(Cl)c1)NCCCCCN1CCC(c2c[nH]c3c(-c4ccccc4)cccc23)CC1
Inhibition [1]: 99% | Inhibition [2]: 40% | Inhibition [3]: 74%

CCc1cc(Cc2cnc(N)nc2N)cc(CC)c1OC
Inhibition [1]: 90% | Inhibition [2]: 12% | Inhibition [3]: 3%

Cl.OCCNc1nc(Nc2ccc(Cl)cc2)nc2ccccc12
Inhibition [1]: 100% | Inhibition [2]: 99% | Inhibition [3]: 30%

CCN(CC)C(=O)C1CCCN(c2cc(C)nc(Nc3ccc(Cl)cc3)n2)C1 (stereo not given)
Inhibition [1]: 94% | Inhibition [2]: 64% | Inhibition [3]: 13%

CC(=O)c1ccc(N2CCN(C(=O)Nc3ccc(Cl)cc3)CC2)cc1
Inhibition [1]: 97% | Inhibition [2]: 0% | Inhibition [3]: 4%

CCCc1cc(=O)[nH]c(-n2nc(C)cc2NC(=O)CC(c2ccccc2)c2ccccc2)n1
Inhibition [1]: 97% | Inhibition [2]: 88% | Inhibition [3]: 39%

O=C(Nc1ccon1)c1cc(-c2cccnc2)nc2ccc(Br)cc12
Inhibition [1]: 99% | Inhibition [2]: 77% | Inhibition [3]: 7%

COc1cc(Nc2nccc(Nc3ccc4c(C)n[nH]c4c3)n2)cc2ccccc12.Cl
Inhibition [1]: 100% | Inhibition [2]: 82% | Inhibition [3]: 13%

N=c1c(C(=O)NCc2ccccc2)cc2c(=O)n3ccccc3nc2n1CCc1ccccc1
Inhibition [1]: 99% | Inhibition [2]: 25% | Inhibition [3]: 5%

CN1CCN(CCCN(Cc2cccc(-c3ccc(CNCc4ccc5c(c4)OCO5)cc3)c2)C(=O)Nc2ccccc2)CC1.O=C(O)C(F)(F)F
Inhibition [1]: 98% | Inhibition [2]: 69% | Inhibition [3]: 39%

CN(C)CCN(C)Cc1ccc(-c2ccc3c(Nc4ccc(Cl)cc4F)ccnc3c2)o1
Inhibition [1]: 100% | Inhibition [2]: 76% | Inhibition [3]: 20%

Cc1cccc2nc(-c3ccc(-c4cccc(CNCCCNS(C)(=O)=O)c4)cc3)[nH]c12.O=C(O)C(F)(F)F
Inhibition [1]: 99% | Inhibition [2]: 5% | Inhibition [3]: 5%

CCOC(=O)c1ccc(OCc2ccc(-c3ccccc3)cc2)cc1
Inhibition [1]: 96% | Inhibition [2]: 0% | Inhibition [3]: 18%

CCSc1ccccc1COc1c(C)nc(N)nc1N.Cl
Inhibition [1]: 93% | Inhibition [2]: 4% | Inhibition [3]: 54%

O=C(NCCCN1CCC(Cc2ccccc2)CC1)c1cc2c(Cl)nc3ccccc3c2s1
Inhibition [1]: 98% | Inhibition [2]: 40% | Inhibition [3]: 22%

Cc1ccc(C(=O)Nc2cccc([N+](=O)[O-])c2)cc1S(=O)(=O)N1CC(C)CC(C)C1 (stereo not given)
Inhibition [1]: 100% | Inhibition [2]: 42% | Inhibition [3]: 24%

CN(C)CCN(C)C(=O)c1cc(-c2ccncc2)c(-c2ccc(Cl)c(O)c2)o1.Cl
Inhibition [1]: 97% | Inhibition [2]: 34% | Inhibition [3]: 0%

CC(C)CCNC(=O)[C@@H]1[C@H]2C(=O)N(C3CCCCC3)C(=O)[C@H]2[C@H]2C=C[C@@H]3C(c4ccc(C(C)(C)C)cc4)=NO[C@@H]3N21
Inhibition [1]: 96% | Inhibition [2]: 48% | Inhibition [3]: 0%

CC(COc1ccc2c(c1)OC(C)(C)CC2c1ccccc1)NCC(O)c1cccc(Cl)c1.Cl (stereo not given)
Inhibition [1]: 98% | Inhibition [2]: 96% | Inhibition [3]: 1%

CCN(CC)CCCC(C)Nc1c(-c2ccc(OC)cc2)cnc2ccccc12 (stereo not given)
Inhibition [1]: 93% | Inhibition [2]: 38% | Inhibition [3]: 3%

CCNC(=O)Nc1ccc(-c2cnc(N)c(-c3nc4ccc(OC)cc4[nH]3)c2)cc1
Inhibition [1]: 100% | Inhibition [2]: 43% | Inhibition [3]: 51%

CN(C)CCOc1ccc(NC(=O)NC(C)(C)c2nc(-c3ccc(Cl)c(O)c3)c(-c3ccncc3)[nH]2)cc1.Cl
Inhibition [1]: 98% | Inhibition [2]: 98% | Inhibition [3]: 22%

OC(CNCc1ccccc1Oc1ccccc1)c1cc(Br)cs1 (stereo not given)
Inhibition [1]: 94% | Inhibition [2]: 79% | Inhibition [3]: 0%

O=C(Nc1cccc(C(F)(F)F)c1)Nc1ccc(F)c([N+](=O)[O-])c1
Inhibition [1]: 100% | Inhibition [2]: 100% | Inhibition [3]: 43%

c1ccc(-c2nc(NC3CCCCC3)cc(C3CC3)n2)nc1
Inhibition [1]: 97% | Inhibition [2]: 76% | Inhibition [3]: 35%

CC(C)c1ccc(NC(S)=NN=Cc2ccccn2)cc1
Inhibition [1]: 100% | Inhibition [2]: 98% | Inhibition [3]: 47%

CC(C)c1cccc(C(NC(=O)[C@H]2Cc3ccccc3CN2C(=O)c2cccc(N3CCOCC3)c2)C2CCCC2)c1 (stereo not given in full)
Inhibition [1]: 94% | Inhibition [2]: 96% | Inhibition [3]: 3%

Cc1cccc2nc(-c3ccc(-c4cccc(NC(=O)c5ccncc5)c4)cc3)[nH]c12
Inhibition [1]: 98% | Inhibition [2]: 8% | Inhibition [3]: 46%

CS(=O)(=O)N(c1ccccc1)c1cc(C(=O)N[C@@H](Cc2ccccc2)[C@H](O)CNC2CC2)cc(N2CCCC2=O)c1
Inhibition [1]: 100% | Inhibition [2]: 98% | Inhibition [3]: 1%

COc1ccc(C2CC(=O)C3=C(C2)NC(C)=C(C(=O)OC(C)C)C3c2c(F)cccc2Cl)cc1OC (stereo not given)
Inhibition [1]: 93% | Inhibition [2]: 81% | Inhibition [3]: 0%

COc1ccc(CN(C)CCOc2ccc(NC(=O)c3cccc4c(=O)cc(-c5ccccc5)[nH]c34)cc2)cc1OC
Inhibition [1]: 98% | Inhibition [2]: 44% | Inhibition [3]: 13%

O=C(NC1CCCCCC1)[C@@H]1CCCN1C(=O)c1ccc(O)c(-c2ccc(Cl)c(Cl)c2)c1
Inhibition [1]: 99% | Inhibition [2]: 98% | Inhibition [3]: 0%

C[C@H](NC(=O)[C@H](CCCCNC(=O)OC(C)(C)C)NC(=O)OC(C)(C)c1ccc(-c2ccccc2)cc1)C(=O)OCc1ccccc1
Inhibition [1]: 97% | Inhibition [2]: 1% | Inhibition [3]: 4%
